This assay deals with VDR:RXRa (NR concentration 270 nM, RXRa partner concentration 90 nM). Nature of the assay: PBM binding z-score (relative to random genomic background probes); higher = stronger binding; sequences stand for … in GC…GCGATTGACAGCGTAGAATGAAGG
The procedure:
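Protein-binding microarray (Agilent 4x180K custom design, double-stranded 60-nt probes: 5' GC cap, 34-nt variable region, 24-nt constant primer region; full probe sequence given). Purified or IVT nuclear receptor:RXRα heterodimers (3:1 NR:RXRα, mostly 270:90 nM) or homodimers were incubated for 1 h in PBS with 2% milk and no ligand, then detected with Alexa488 antibodies. Fluorescence from o1-orientation probes (~5 replicates averaged) was converted to z-scores against 500 random hg19 background probes. Variable regions are seed direct-repeat (DR0–DR5) sites, all their single-nucleotide variants and half-site ablations.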
For AGTCAAAGTTCACTAGGTAACGTATGATTCAGCT, the PBM binding z-score is 3.93.
Next, GCGCCTGGGGCATCAGCAGGTTACCATAACTTAA: -0.28.
GCAGACAGGTGACACGCAGGTAACTCAGGGTGGC yielded a PBM binding z-score of -0.517.
The figure for GCTCGGAGGACACGGTCAGAGCTTTGTCCGTAGA is -0.792; for CCAGACAGGTGAAAGGTAACTCTGTCTGGTACGC it is 0.668.
In turn, CAAACTAGGGCACAGAGGTCAAAGTCCGTGCGTA gave a PBM binding z-score of 6.64.
The sequence ATCGAAAGGTCGACGAGGTGAGTCTACACCGTTT yielded a PBM binding z-score of 5.5.
For the sequence ATCTCTCGGTAACAAGTTCAGTGAAAGAGAGGAC, the PBM binding z-score came to 1.62.
CAAACTAGGTCAAAGGTGAAAGTCGAGCCAACCA: the PBM binding z-score amounted to 4.04.
CCAGACAGGTGAAAGGTGACTCAGTCTGGTACGC showed a PBM binding z-score of 1.3.
The figure for TCTAGCAAGCCAGAGGGTCACTCAAGAGGTACGG is 1.32; for CCTAGCAGGCAAGGGTCACTCAAGCATTTCGCTT it is 2.81.
Sequence ACTAGTTGGTCAGTTGAGGTCACACACAATTCGG yielded a PBM binding z-score of 4.65.
Sequence TAGCCTAGGTCATGGGCCAGAATACCACGCGAAC registered a PBM binding z-score of 1.91.
On to TAGCCTGGGTCATGCGGGCCAGTATAGTGTCGGC, for which the PBM binding z-score stood at 3.07.
The sequence TTACCAATGTGAGCTGAGGTCGTTGATCCAACTC showed a PBM binding z-score of 1.78.
Regarding TATACAGGCTCAAAGGCCAGAGTACGAATGTCGA, the PBM binding z-score is -0.106.
CCTTACGGGTCACGAGGCTATAGCACGACGAGCG: the PBM binding z-score was 3.93.
Next, ACAGACAGGTGATGAACGTAACTCAGGCTATCAT: -0.0512; CGAACTAGGGCAAGGACAGTGAATCTCCGCACGC: -0.473.
Take CCGACTGTGGCAAGGTTACCATAACGCACAGCCA: the PBM binding z-score came out at 0.0735.
CCTACTGGGCCACGAAAGGTCATCGATTCAGTGA displayed a PBM binding z-score of 4.24.
In turn, CGAACTAGGCCAGAACAGGACAGTGAAGGATGAT had a PBM binding z-score of -0.283.
The sequence TCTCGGAGGACACGAAGGTCTGAGCTTTCCAGAG yielded a PBM binding z-score of -0.323.
AGAATGAGGTTGCCAAAGATCAGGGAAACGCTTG registered a PBM binding z-score of 0.143.
Next, ATCTGTAGGTAAGACTCAGTTCAGTGAAGAACGC: 0.82.
CAAACTAGGTCCCCGGAAGGTCAAAGTCCGCATG yielded a PBM binding z-score of 3.23.
The figure for GCGACTGGGGCATCAGCGGGTTACCATAACTTAA is -0.262; for CCCGAAAGGTCGTGCTCAGGTGAGTATACCAAAC it is 3.47.
With CCTCGAAGGACAGAAGGTCAGAGCTGTCCGCTTT, the PBM binding z-score was 0.957.
For GCTGCTAGTTCAGGTTGGTCAGCTAACGGGTACG, the PBM binding z-score came out at 0.0828.
TCTTGTTGGTCACGGAGGTCACACACGACGGGTA returned a PBM binding z-score of 6.07.
Regarding TCTTGTATATCAAGCAGGTTAAGAAAGCCTGAGT, the PBM binding z-score was determined as 0.659.
The figure for TCTGGTTGGTCAAAGGTCACACACTCGAAATGCG is 5.33.
ATATGTAGGTTAGGTGGGGTCATTCAGACTAGGC came in with a PBM binding z-score of 6.5.
Sequence AGAATGAGGTTATACGTAGATCGGGGAAGAAAGT returned a PBM binding z-score of 1.43.
With TCTTGTAGATCAAAGATTAAGAAAGCCGAAGCCT, the PBM binding z-score worked out at 0.389.
The sequence CAGCCTAGGTCAGGGCCAGTAAAGGAGGAACGTT registered a PBM binding z-score of 0.0313.
The sequence TGAACGAGGTTAAAGATCAGGGAACGTGGCGTCG came in with a PBM binding z-score of 1.8.
The figure for TCGTATAGGTAATACAGGTGAAAGTCGGCATCTA is 0.991.

For the origin of these results see the supplement of paper PMC6555819.
